Counter-ions that a name gives are not always drawn. ± gives the standard error. The whole screen tested about 1,300 compounds, of which about 130 (10%) showed an effect of 50% or more. For the sample, strong results were picked, then their nearest neighbours and some compounds at random.

The assay relates to Trichoderma virens ATCC 9645. The experiment in a line: growth yield (OD600) with compound + IPBC relative to untreated control; higher = less growth inhibition. The settings on record: compound concentration: 100 uM, IPBC concentration: 200 ng/ml. An outline of the steps: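 Library compounds (100 μM final), with or without a co-applied biocide (200 ng ml^−1), were added to 100 μl aliquots of Trichoderma virens ATCC 9645 spores at 15,000 spores ml^−1 in potato dextrose broth. Cultures were grown at 30 °C in 96-well plates, and OD600 was measured at 40 h and 72 h. Each growth value is a mean of duplicate screens, expressed relative to the control with neither agent.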

In the case of `CC1CCc2cc(F)cc3c(=O)c(C(=O)O)cn1c23` (stereo not drawn) [Flumequine] + CCCCNC(=O)OCC#CI [3-iodo-2-propynyl butylcarbamate (IPBC)], the growth yield stood at 78.63 ± 0.16% (40 h) and 97.12 ± 0.84% (72 h).

`COC(=O)[C@H]1[C@H]2C[C@@H]3c4[nH]c5cc(OC)ccc5c4CCN3C[C@H]2C[C@@H](OC(=O)c2cc(OC)c(OC)c(OC)c2)[C@@H]1OC` [Reserpine] + CCCCNC(=O)OCC#CI [3-iodo-2-propynyl butylcarbamate (IPBC)]: the growth yield reads like this: (40 h) 102 ± 3.2%; (72 h) 104 ± 2%.

Regarding `CC(=O)NC1CCSC1=O` (racemic) [N-Acetyl-DL-homocysteine Thiolactone] + CCCCNC(=O)OCC#CI [3-iodo-2-propynyl butylcarbamate (IPBC)], the growth yield runs as follows: (40 h) 95.8 ± 7.8%; (72 h) 96.3 ± 7.8%.

Turning to `CC(C(=O)O)c1cccc(Oc2ccccc2)c1` (stereo not drawn) [Fenoprofen calcium salt dihydrate] + CCCCNC(=O)OCC#CI [3-iodo-2-propynyl butylcarbamate (IPBC)], the growth yield is, setting by setting: (40 h) 73.9 ± 12%; (72 h) 84 ± 9.1%.

Turning to `CC(C(=O)O)c1ccc(-c2ccccc2)c(F)c1` (stereo not drawn) [Flurbiprofen] + CCCCNC(=O)OCC#CI [3-iodo-2-propynyl butylcarbamate (IPBC)], the growth yield by setting is: (40 h) 43.4 ± 3.3%; (72 h) 76.9 ± 2%.

`CC(C(=O)O)c1cccc(C(=O)c2ccccc2)c1` (stereo not drawn) [Ketoprofen] + CCCCNC(=O)OCC#CI [3-iodo-2-propynyl butylcarbamate (IPBC)]: the growth yield runs as follows: (40 h) 74 ± 0.95%; (72 h) 86.4 ± 1.5%.

For the compound `NC(CO)C(=O)NNCc1ccc(O)c(O)c1O` (stereo not drawn) [Benserazide hydrochloride] + CCCCNC(=O)OCC#CI [3-iodo-2-propynyl butylcarbamate (IPBC)], the growth yield (40 h) turned out to be 63.9 ± 0.64% and the growth yield (72 h) stood at 75.2 ± 0.52%.

Consider `CN[C@@H]1[C@H](O)[C@H](NC)[C@H]2O[C@@]3(O)C(=O)C[C@@H](C)O[C@H]3O[C@@H]2[C@H]1O` [Spectinomycin dihydrochloride] + CCCCNC(=O)OCC#CI [3-iodo-2-propynyl butylcarbamate (IPBC)], for which the growth yield is, setting by setting: (40 h) 104 ± 13%; (72 h) 103 ± 8%.

`CC(NCCC(c1ccccc1)c1ccccc1)c1ccccc1` (stereo not drawn) [Fendiline hydrochloride] + CCCCNC(=O)OCC#CI [3-iodo-2-propynyl butylcarbamate (IPBC)]: the growth yield reads like this: (40 h) 70.37 ± 0.16%; (72 h) 93.7 ± 1.4%.

Turning to `Cc1ccnc(NS(=O)(=O)c2ccc(N)cc2)n1` [Sulfamerazine] + CCCCNC(=O)OCC#CI [3-iodo-2-propynyl butylcarbamate (IPBC)], the growth yield (40 h) came to 88.2 ± 6.2% and the growth yield (72 h) was found to be 90.9 ± 4.7%.

`CC(C)(C)C(=O)OCOC(=O)[C@@H]1N2C(=O)[C@@H](/N=C/N3CCCCCC3)[C@H]2SC1(C)C` [Pivmecillinam hydrochloride] + CCCCNC(=O)OCC#CI [3-iodo-2-propynyl butylcarbamate (IPBC)]: the growth yield is, setting by setting: (40 h) 57.8 ± 4.5%; (72 h) 77.2 ± 3.1%.

In the case of `CCC(=O)O[C@]1(C(=O)CCl)[C@@H](C)C[C@H]2[C@@H]3CCC4=CC(=O)C=C[C@]4(C)[C@@]3(F)[C@@H](O)C[C@@]21C` [Clobetasol propionate] + CCCCNC(=O)OCC#CI [3-iodo-2-propynyl butylcarbamate (IPBC)], the growth yield was 109 ± 7.2% (40 h) and 106 ± 4.7% (72 h).

Consider `C[C@@H]1C[C@@H]([C@H](O)CC2CC(=O)NC(=O)C2)C(=O)[C@@H](C)C1` [Cycloheximide] + CCCCNC(=O)OCC#CI [3-iodo-2-propynyl butylcarbamate (IPBC)], for which the growth yield (40 h) was determined as 34.3 ± 2.9% and the growth yield (72 h) amounted to 85.7 ± 3.2%.

As to `C[C@]12CC[C@H]3C(=CCc4cc(O)ccc43)[C@@H]1CCC2=O` [Equilin] + CCCCNC(=O)OCC#CI [3-iodo-2-propynyl butylcarbamate (IPBC)], the growth yield amounted to 82.4 ± 17% (40 h) and 86.8 ± 9% (72 h).

For the compound `C=CC[N@@+]12CC[C@@]34c5ccccc5N5/C=C6/[C@H]7C[C@H]8[C@@]9(CC[N@@+]8(CC=C)C/C7=C/CO)c7ccccc7N(/C=C(/[C@@H](C[C@@H]31)/C(=C\CO)C2)[C@H]54)[C@@H]69` [Alcuronium chloride] + CCCCNC(=O)OCC#CI [3-iodo-2-propynyl butylcarbamate (IPBC)], the growth yield (40 h) stood at 6.83 ± 0.16% and the growth yield (72 h) was 35.4 ± 3.4%.

Take `Cn1ccnc1S` [Methimazole] + CCCCNC(=O)OCC#CI [3-iodo-2-propynyl butylcarbamate (IPBC)]: the growth yield by setting is: (40 h) 120 ± 16%; (72 h) 111 ± 12%.

Consider `CNCCC(Oc1ccc(C(F)(F)F)cc1)c1ccccc1` (stereo not drawn) [Fluoxetine hydrochloride] + CCCCNC(=O)OCC#CI [3-iodo-2-propynyl butylcarbamate (IPBC)], for which the growth yield (40 h) amounted to 71.8 ± 4.8% and the growth yield (72 h) worked out at 96.9 ± 2.9%.

On to `COc1ccc(CN2CCN(C(c3ccc(F)cc3)c3ccc(F)cc3)CC2)c(OC)c1OC` [Lomerizine hydrochloride] + CCCCNC(=O)OCC#CI [3-iodo-2-propynyl butylcarbamate (IPBC)], for which the growth yield (40 h) came to 71.8 ± 5.7% and the growth yield (72 h) came out at 97.4 ± 4.9%.

As to `C(=C\c1ccccc1)/CN1CCN(C(c2ccccc2)c2ccccc2)CC1` [Cinnarizine] + CCCCNC(=O)OCC#CI [3-iodo-2-propynyl butylcarbamate (IPBC)], the growth yield is 34.9 ± 5.1% (40 h) and 93.1 ± 4% (72 h).

As to `OCCOCCN1CCN(C(c2ccccc2)c2ccc(Cl)cc2)CC1` (stereo not drawn) [Hydroxyzine dihydrochloride] + CCCCNC(=O)OCC#CI [3-iodo-2-propynyl butylcarbamate (IPBC)], the growth yield turned out to be 76.08 ± 0.16% (40 h) and 95.9 ± 2.5% (72 h).

Turning to `CN1CCN(C(c2ccccc2)c2ccccc2)CC1` [Cyclizine hydrochloride] + CCCCNC(=O)OCC#CI [3-iodo-2-propynyl butylcarbamate (IPBC)], the growth yield reads like this: (40 h) 82.6 ± 1.3%; (72 h) 87.6 ± 2%.

With `Fc1ccc(C(c2ccc(F)cc2)N2CCN(C/C=C/c3ccccc3)CC2)cc1` [Flunarizine dihydrochloride] + CCCCNC(=O)OCC#CI [3-iodo-2-propynyl butylcarbamate (IPBC)], the growth yield (40 h) came to 3.81 ± 0.32% and the growth yield (72 h) is 3.78 ± 0.42%.

With `O=C(O)COCCN1CCN(C(c2ccccc2)c2ccc(Cl)cc2)CC1` (stereo not drawn) [Cetirizine dihydrochloride] + CCCCNC(=O)OCC#CI [3-iodo-2-propynyl butylcarbamate (IPBC)], the growth yield (40 h) was found to be 88.5 ± 6.8% and the growth yield (72 h) worked out at 93.8 ± 3.8%.

Turning to `CC(C)NC[C@H](O)COc1ccc(CC(N)=O)cc1` [(S)-(-)-Atenolol] + CCCCNC(=O)OCC#CI [3-iodo-2-propynyl butylcarbamate (IPBC)], the growth yield runs as follows: (40 h) 82.8 ± 1.8%; (72 h) 88.2 ± 0.1%.

For `O=C(Nc1ccc([N+](=O)[O-])cc1Cl)c1cc(Cl)ccc1O` [Niclosamide] + CCCCNC(=O)OCC#CI [3-iodo-2-propynyl butylcarbamate (IPBC)], the growth yield runs as follows: (40 h) 83.7 ± 2.4%; (72 h) 90.4 ± 2.5%.

As to `CC(C)[C@H](N)C(=O)OCCOCn1cnc2c(=O)nc(N)[nH]c21` [Valacyclovir hydrochloride] + CCCCNC(=O)OCC#CI [3-iodo-2-propynyl butylcarbamate (IPBC)], the growth yield by setting is: (40 h) 86.7 ± 3.2%; (72 h) 96.4 ± 2.6%.

For `CN1C(=O)CCS(=O)(=O)C1c1ccc(Cl)cc1` (stereo not drawn) [Chlormezanone] + CCCCNC(=O)OCC#CI [3-iodo-2-propynyl butylcarbamate (IPBC)], the growth yield runs as follows: (40 h) 86.7 ± 3.2%; (72 h) 92.5 ± 1.7%.

Take `Nc1cc(-c2ccncc2)c[nH]c1=O` [Amrinone] + CCCCNC(=O)OCC#CI [3-iodo-2-propynyl butylcarbamate (IPBC)]: the growth yield reads like this: (40 h) 106%; (72 h) 41.3%.

With `Cc1[nH]c(=O)c(C#N)cc1-c1ccncc1` [Milrinone] + CCCCNC(=O)OCC#CI [3-iodo-2-propynyl butylcarbamate (IPBC)], the growth yield worked out at 89.11 ± 0.48% (40 h) and 92.9 ± 1.9% (72 h).

In the case of `CCCNC(C)C(=O)Nc1ccccc1C` (stereo not drawn) [Prilocaine hydrochloride] + CCCCNC(=O)OCC#CI [3-iodo-2-propynyl butylcarbamate (IPBC)], the growth yield stood at 86.4% (40 h) and 95.54 ± 0.52% (72 h).

With `C[C@H]1NC(=O)NC1=O` [Methylhydantoin-5-(D)] + CCCCNC(=O)OCC#CI [3-iodo-2-propynyl butylcarbamate (IPBC)], the growth yield runs as follows: (40 h) 97.4 ± 14%; (72 h) 95.4 ± 8.4%.

As to `CN1[C@@H]2C[C@@H](OC(=O)[C@H](CO)c3ccccc3)C[C@H]1[C@@H]1O[C@@H]12` [Scopolamine hydrochloride] + CCCCNC(=O)OCC#CI [3-iodo-2-propynyl butylcarbamate (IPBC)], the growth yield reads like this: (40 h) 94.4 ± 7.9%; (72 h) 94.1 ± 3.5%.

Consider `Cc1cnc(C(=O)O)c[n+]1[O-]` [Acipimox] + CCCCNC(=O)OCC#CI [3-iodo-2-propynyl butylcarbamate (IPBC)], for which the growth yield is 85.3 ± 0.48% (40 h) and 90.72 ± 0.1% (72 h).

In the case of `Nc1nc(=S)c2ncn([C@@H]3O[C@H](CO)[C@@H](O)[C@H]3O)c2[nH]1` [Thioguanosine] + CCCCNC(=O)OCC#CI [3-iodo-2-propynyl butylcarbamate (IPBC)], the growth yield is, setting by setting: (40 h) 46.1 ± 0.64%; (72 h) 88.3 ± 2.3%.

With `Nc1nc(F)nc2c1ncn2[C@@H]1O[C@H](CO)[C@@H](O)[C@@H]1O` [Fludarabine] + CCCCNC(=O)OCC#CI [3-iodo-2-propynyl butylcarbamate (IPBC)], the growth yield by setting is: (40 h) 85.3 ± 2.4%; (72 h) 86.6 ± 1.1%.

In the case of `Nc1ncnc2c1ncn2[C@@H]1O[C@H](CO)[C@@H](O)[C@@H]1O` [Vidarabine] + CCCCNC(=O)OCC#CI [3-iodo-2-propynyl butylcarbamate (IPBC)], the growth yield is, setting by setting: (40 h) 121 ± 11%; (72 h) 109 ± 7.3%.

In the case of `CN(C)CCCO[C@@H]1[C@H]2OC(C)(C)O[C@H]2O[C@@H]1[C@H](O)CO` [Amiprilose hydrochloride] + CCCCNC(=O)OCC#CI [3-iodo-2-propynyl butylcarbamate (IPBC)], the growth yield was found to be 89.4 ± 4.9% (40 h) and 93.3 ± 4.6% (72 h).

Consider `CCc1cc(C(N)=S)ccn1` [Ethionamide] + CCCCNC(=O)OCC#CI [3-iodo-2-propynyl butylcarbamate (IPBC)], for which the growth yield came to 82 ± 2.5% (40 h) and 90.61 ± 0.63% (72 h).

As for `CC1=C(C(=O)O)N2C(=O)[C@@H](NC(=O)[C@H](N)c3ccc(O)cc3)[C@H]2SC1` [Cefadroxil] + CCCCNC(=O)OCC#CI [3-iodo-2-propynyl butylcarbamate (IPBC)], the growth yield by setting is: (40 h) 81.5 ± 1.8%; (72 h) 88.5 ± 1.5%.

These data come from the supplement of paper PMC8007513.
